# Experimental data as given in PubChem BioAssay.
# The other results are listed elsewhere or left out. Activity calls are given as the source filed them. Rule as the data show it, unless noted: active = activity above about 50%; inactive = the rest.
# Columns and labels:
# [1] = molecular target: Tumor necrosis factor receptor superfamily member 10B (Homo sapiens) (UniProt O14763); assay: viability loss of caspase-8 NB7 cells with TRAIL – with/without TRAIL, luminescence panel, confirmation (AID 651596); settings: NB7 neuroblastoma + caspase-8, TRAIL sensitization, NB7 Caspase-8, with TRAIL, mean of runs, at 10 µM, stronger effect = higher value
# Tumor necrosis factor receptor superfamily member 10B (Homo sapiens), sequence (O14763 whole entry, looked up): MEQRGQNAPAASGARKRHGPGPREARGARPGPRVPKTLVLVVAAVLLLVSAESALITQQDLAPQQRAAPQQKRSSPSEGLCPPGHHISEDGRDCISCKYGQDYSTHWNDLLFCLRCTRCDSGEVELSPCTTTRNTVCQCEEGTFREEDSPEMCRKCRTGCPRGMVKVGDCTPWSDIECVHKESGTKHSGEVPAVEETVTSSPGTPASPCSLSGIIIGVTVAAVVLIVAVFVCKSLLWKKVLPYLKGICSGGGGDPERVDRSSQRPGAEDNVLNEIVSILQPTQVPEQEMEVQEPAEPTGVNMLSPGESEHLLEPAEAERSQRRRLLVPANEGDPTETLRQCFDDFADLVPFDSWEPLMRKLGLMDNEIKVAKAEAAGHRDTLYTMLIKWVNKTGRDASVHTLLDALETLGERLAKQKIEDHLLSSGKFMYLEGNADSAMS
# [2] = as above; settings: NB7 neuroblastoma + caspase-8, without TRAIL, NB7 Caspase-8, without TRAIL, mean of runs, at 10 µM
# [3] = HIF-2a driven luciferase blockers, single dose – luminescence, 786-0 RCC cells, confirmation (AID 651580;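 active = mean inhibition across four replicates of at least 40 percent at the single tested concentration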); settings: HIF-2a luciferase reporter luminescence, overnight, at 18.8 µM, stronger effect = higher value
# [4] = HIF-1a luciferase reporter signal reduction – MiaPaCa-2 cells, single concentration, counter-screen for HIF-2a inhibitor project, confirmation (AID 651589;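 active = mean inhibition of the reporter signal across four replicates at the single tested dose of 50% or more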); settings: MiaPaCa-2 HIF-1a luciferase reporter, desferoxamine, overnight; at 18.8 µM; stronger effect = higher value
structure (smiles),measurement,setting,value
O=C(CN1C(=O)c2ccccc2S1(=O)=O)c1ccc(Cl)cc1Cl,activity,[1],64.3%
COc1ccc(C2NN=C(c3ccc(C)cc3)S2)cc1OC (configuration not stated),activity,[1],60%
same,activity,[2],55%
CC(C)C[C@@H](N)c1nnc(SCC(=O)c2ccc(Cl)cc2)o1,inhibition,[3],80% (active)
same,inhibition,[4],-10.2% (inactive)
NC(=O)c1ccsc1NC(=O)c1coc2ccccc2c1=O,activity,[1],36.1%
same,activity,[2],33.8%
CCOc1ncccc1C(=O)OCC(=O)Nc1ccc(-c2nc3ccc(C)cc3s2)cc1,activity,[1],60.9%
same,activity,[2],67%
Cc1nc(SCCC(=O)O)c2cc(-c3ccccc3)sc2n1,activity,[1],59%
CCN1CCN(Cc2ccc(NC(=O)c3cc(NC(=O)C(=O)c4c[nH]c5ccccc45)cc(OC)c3)cc2C(F)(F)F)CC1,activity,[1],82.2%
same,activity,[2],77.7%
Cc1cc(Br)ccc1OCCCCNCCO,activity,[1],28.1%
same,activity,[2],41.9%
Cc1ccccc1C(CC(=O)c1cccs1)C(C#N)C#N (configuration not stated),inhibition,[3],28.4% (inactive)
same,inhibition,[4],100% (active)
CC[C@@H](C)[C@H](NC(=O)CCc1c(C)c2cc3c4c(oc3c(C)c2oc1=O)CCCC4)C(=O)O,inhibition,[3],68.5% (active)
same,inhibition,[4],44.4% (inactive)
CC/C(=N\NC(=O)c1csc(C)c1C)c1cccs1,activity,[1],57.8%
same,activity,[2],55.5%
Cc1ccc(S(=O)(=O)NC(=O)NC2=NC(C)(C)N(c3ccc(Cl)c(Cl)c3)C(N)=N2)cc1,activity,[1],77.4%
same,activity,[2],84.2%
CN1CCc2c(sc(NC(=O)c3ccc([N+](=O)[O-])o3)c2C(N)=O)C1,activity,[1],9.5%
same,activity,[2],95.3%
CS(=O)(=O)N(Cc1ccc(Cl)cc1)c1ccc(C(=O)NCCSCc2ccco2)cc1,inhibition,[3],-0.82% (inactive)
same,inhibition,[4],45.5% (inactive)
O=C(CN1C(=O)c2ccccc2S1(=O)=O)c1ccccc1F,activity,[1],16.9%
same,activity,[2],27.8%
O=C(Cc1ccsc1-c1ccccc1)NO,activity,[1],73.4%
same,activity,[2],72.3%
O=C(NC1=NCCS1)c1cccs1,activity,[1],-8.57%
same,activity,[2],-38%
CCSc1ccc(-c2cc(NC=O)c3ncc(-c4cccc(C(=O)NCCN(C)C)c4)n3c2)cc1,activity,[1],50.4%
same,activity,[2],87.7%
COc1ccc(/C(N)=N/OC(=O)c2c(-c3ccccc3Cl)noc2C)cc1OC,activity,[1],99.1%
same,activity,[2],98.8%
Cc1onc(C(=O)N2CCN(C(c3ccccc3)c3ccccc3)CC2)c1[N+](=O)[O-],activity,[1],99.8%
same,activity,[2],97%
Cc1ccc(C(=O)Nc2ncc3c(Cl)cccc3n2)cc1,activity,[1],91.5%
same,activity,[2],89%
COc1cc(NC(=O)c2cc3cccc(OC)c3o2)cc(C(=O)Nc2cccc(C(F)(F)F)c2)c1,activity,[1],36.8%
same,activity,[2],33.5%
Brc1nc(-c2ccccc2)nc(-c2ccccc2)c1Br,activity,[1],98.9%
same,activity,[2],99.2%
Cc1cccc(-c2cc3nc(-c4ccccc4)cc(=O)n3[nH]2)c1,activity,[1],50%
same,activity,[2],55.2%
Cc1ccc(CSc2nnc(-c3cccnc3)o2)cc1,activity,[1],43.5%
same,activity,[2],45.6%
COc1ccc(NC(=O)c2ccccn2)cc1,activity,[1],75%
same,activity,[2],69.8%
CCc1cc2c(=O)c(-c3cnn(-c4ccccc4)c3)c(C)oc2cc1OCC(=O)Nc1ccc(F)c(F)c1,activity,[1],37.2%
same,activity,[2],26.4%
COc1ccc(-c2cc(=O)c3ccccc3s2)cc1,activity,[1],61.2%
same,activity,[2],62%
COc1ccc(-c2cc3ccccc3c(=O)o2)cc1,activity,[1],49.4%
same,activity,[2],56.6%
Cc1ccc(-c2nc(N/N=C/c3ccccc3[N+](=O)[O-])c3ccccc3n2)cc1,activity,[1],90.3%
same,activity,[2],82.4%
Cc1ccc(Nc2nc(NCc3ccco3)c3ccccc3n2)cc1,activity,[1],41.2%
same,activity,[2],45.6%
O=C(Nc1ccc(N2CCOCC2)cc1)c1csc(COCCO)n1,activity,[1],54.5%
same,activity,[2],59.1%
COC(=O)c1sc(NC(=S)NC(=O)c2ccccc2C)nc1C,activity,[1],58%
same,activity,[2],61.3%
Cn1c2c(c(=O)n(C)c1=O)C(C(F)(F)F)(C(F)(F)F)N=C(c1ccc(Cl)cc1)N2,activity,[1],54.8%
same,activity,[2],52.3%
O=C(Nc1nc2ccccc2[nH]1)c1ccccc1,activity,[1],88%
same,activity,[2],84.5%
CCc1nc(N2CCN(C(=O)CCl)CC2)c2c3c(sc2n1)CC(C)CC3 (configuration not stated),activity,[1],99.3%
same,activity,[2],91.5%
CCOc1ccc(C(C)=O)cc1COC(=O)c1cnc(Cl)c(Cl)c1,activity,[1],97.6%
same,activity,[2],79.1%
Cc1ccc2nc(-c3ccc(NC(=O)COC(=O)c4ccc(Br)o4)cc3)sc2c1,activity,[1],62%
same,activity,[2],67.4%
O=C(Nc1cc2ccccc2oc1=O)c1ccccc1,activity,[1],54.1%
same,activity,[2],52%
CCCn1c(C)cc(C(=O)COC(=O)c2ccc[nH]c2=O)c1C,activity,[1],49%
same,activity,[2],49.6%
CC(C)(C)OC(=O)NCCCC[C@H](NC(=O)c1[nH]cnc1C(=O)N[C@@H](Cc1ccccc1)C(=O)OC(C)(C)C)C(=O)OC(C)(C)C,activity,[1],84%
same,activity,[2],64.7%
CCCNC(=O)c1ccc(-c2nc3ccccc3s2)s1,activity,[1],87.8%
same,activity,[2],83.5%
CC(C)(C)OC(=O)NCCCCCNC(=O)c1[nH]cnc1C(=O)Nc1cc(Br)ccc1F,activity,[1],78.2%
same,activity,[2],63.6%
COc1ccc2nc(Nc3ccccc3OC)sc2c1,activity,[1],68.3%
same,activity,[2],59.2%
CCC(=O)c1ccc(/C=C/c2nc3ccccc3n2C)o1,activity,[1],61.2%
same,activity,[2],54.8%
CCCNC(=O)c1oc2ccc3c(c2c1C)C(=O)CC(C)(C)O3,activity,[1],66.1%
same,activity,[2],68.4%
O=C(CCl)Nc1ncc(S(=O)(=O)c2ccc([N+](=O)[O-])cc2)s1,activity,[1],95.9%
same,activity,[2],92.3%
